Here are results for 8 molecules from PubChem BioAssay (NCI).

The panel holds about 83,000 compounds, 20% with a hit somewhere; the sample as a whole holds those more often.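 Activity criterion: percent growth below 10, measured after cells in 96-well plates were exposed to a single compound concentration for 48 hours.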 Values without a mark were called inactive. Activity calls are given as the source filed them.

Among the test systems are HCT-15 colon; HT29 colon; SNB-75 CNS; SNB-19 CNS; U251 CNS; PC-3 prostate; UACC-62 melanoma; LOX IMVI melanoma; SK-MEL-28 melanoma; SK-MEL-2 melanoma; EKVX NSCLC; SN12C renal; UO-31 renal; TK-10 renal; ACHN renal; CAKI-1 renal; A498 renal; CCRF-CEM leukemia; MOLT-4 leukemia; SK-MEL-5 melanoma.
Holding throughout (assay): NCI-60 one-dose screen, 48 h (100 = growth as untreated, 0 = no growth, -100 = all killed)
Holding throughout (details): 10 µM unless noted

`C=C1CC[C@@H]2[C@]3(C)COC(c4ccccc4)O[C@@H]3CC[C@@]2(C)[C@@H]1C/C=C1/C(=O)OC[C@H]1O` (stereo partly drawn): the growth in the experiment on HCT-15 colon was 65.5%; with HT29 colon it was 54.8%; in the experiment on SNB-75 CNS, 100%; in the experiment on SNB-19 CNS it was 97%; in the experiment on U251 CNS, 64.2%; in the experiment with PC-3 prostate, 82.4%. Also, the growth with UACC-62 melanoma is 85.7%; in the experiment with LOX IMVI melanoma, 33.8%; in the experiment with SK-MEL-28 melanoma, 107%; in the experiment on SK-MEL-2 melanoma, 93.3%; in the experiment with EKVX NSCLC, 100%; in the experiment on SN12C renal, 79.9%. Besides, the growth in the experiment with UO-31 renal is 75.7%; in the experiment on TK-10 renal, 109%; with ACHN renal, 100%; in the experiment with CAKI-1 renal it was 83.7%; in the experiment on A498 renal it was 109%; with CCRF-CEM leukemia, 9.03% (active). The growth in the experiment on MOLT-4 leukemia is 84%.

For the molecule `COc1ccc(-n2c(/C=C3\C(=O)Nc4ccccc43)ccc2CO)cc1`, the growth is 89.7% with HCT-15 colon; 105% with HT29 colon; 101% in the experiment on SNB-75 CNS; 90% in the experiment with SNB-19 CNS; 95.1% with U251 CNS; 96.4% with PC-3 prostate. For the same molecule, the growth in the experiment with UACC-62 melanoma was 83.3%; in the experiment on LOX IMVI melanoma it was 94.6%; in the experiment on SK-MEL-28 melanoma, 101%; in the experiment with SK-MEL-2 melanoma, 104%; in the experiment on EKVX NSCLC, 94.7%; with SN12C renal, 104%. Besides, the growth is 74.1% with UO-31 renal; 105% with TK-10 renal; 93.6% with ACHN renal; 84.6% with CAKI-1 renal; 107% with A498 renal; 97.8% in the experiment on CCRF-CEM leukemia. In addition, the growth in the experiment on MOLT-4 leukemia is 90.2%.

As to `Cc1occc1-c1nc2s/c(=C/c3ccc(-c4cc(C(F)(F)F)ccc4Cl)o3)c(=O)n2n1`, the growth in the experiment with HCT-15 colon was 104%; with HT29 colon, 106%; in the experiment with SNB-75 CNS, 97.5%; with SNB-19 CNS it was 98.5%; in the experiment on U251 CNS, 105%; with PC-3 prostate, 97.7%. The growth is 99.7% in the experiment on SK-MEL-5 melanoma; 93.8% in the experiment with UACC-62 melanoma; 101% in the experiment with LOX IMVI melanoma; 109% with SK-MEL-2 melanoma; 100% with EKVX NSCLC; 98.4% with SN12C renal. The growth in the experiment with UO-31 renal was 87.4%; with TK-10 renal, 114%; in the experiment with ACHN renal it was 102%; with A498 renal, 105%; in the experiment with CCRF-CEM leukemia, 117%; in the experiment with MOLT-4 leukemia it was 113%.

As to `Nc1nc(N)c2c(n1)NC(c1ccc(C(F)(F)F)cc1)CC(c1ccc(Nc3nc(NCCO)nc(N4CCOCC4)n3)cc1)=N2` (stereo not drawn), the growth was 37.2% with HCT-15 colon; 50.4% in the experiment on HT29 colon; 66% in the experiment on SNB-75 CNS; 84% in the experiment with SNB-19 CNS; 45.6% in the experiment on U251 CNS; 49.2% in the experiment with PC-3 prostate. The growth with UACC-62 melanoma is 82.2%; in the experiment on LOX IMVI melanoma, 49.7%; in the experiment on SK-MEL-28 melanoma, 81.7%; in the experiment with SK-MEL-2 melanoma, 80.6%; with EKVX NSCLC, 85.5%; in the experiment with SN12C renal it was 78.2%. Moreover, the growth is 80.4% in the experiment on UO-31 renal; 97.5% with TK-10 renal; 88.3% in the experiment on ACHN renal; 79.7% in the experiment on CAKI-1 renal; 72.6% in the experiment on A498 renal; 35.1% with CCRF-CEM leukemia. For the same molecule, in the experiment with MOLT-4 leukemia, the growth was 23.8%.

Regarding `C=CC(=O)N1CCC=C(c2cc3c(N[C@H](C)c4ccccc4)ncnc3[nH]2)C1`, the growth is 73.2% with HCT-15 colon; 66.5% in the experiment on HT29 colon; 3.25% (active) in the experiment with SNB-75 CNS; 77.1% with SNB-19 CNS; 84.2% in the experiment with U251 CNS; 68.9% in the experiment on PC-3 prostate. Besides, the growth was 85.7% in the experiment on SK-MEL-5 melanoma; 68.5% with UACC-62 melanoma; 57.5% in the experiment on LOX IMVI melanoma; 89.7% with SK-MEL-2 melanoma; 28.1% in the experiment with EKVX NSCLC; 29.3% with SN12C renal. In addition, the growth in the experiment on UO-31 renal was 20.5%; in the experiment with TK-10 renal, -5.86% (active); in the experiment with ACHN renal, 6.81% (active); in the experiment on CAKI-1 renal it was 14.4%; with A498 renal, -27.8% (active); in the experiment on MOLT-4 leukemia it was 93.4%.

Regarding `CC(=O)c1cc(C(=O)N2c3ccccc3Sc3ccccc32)n2ccc3ccccc3c12`, the growth is 29.2% in the experiment on HCT-15 colon; 14.8% in the experiment on HT29 colon; 34.6% in the experiment with SNB-75 CNS; 49.1% with SNB-19 CNS; 37.8% in the experiment on U251 CNS; 37.6% with PC-3 prostate. Moreover, the growth in the experiment on UACC-62 melanoma was 21.4%; in the experiment on LOX IMVI melanoma it was 41.4%; with SK-MEL-28 melanoma it was 62.7%; in the experiment on SK-MEL-2 melanoma it was -77.5% (active); in the experiment on EKVX NSCLC it was 61.3%; in the experiment with SN12C renal, 67.6%. Besides, the growth with UO-31 renal is 42.8%; in the experiment with TK-10 renal it was 98.4%; in the experiment with ACHN renal it was 42.5%; in the experiment with CAKI-1 renal, 39.8%; with A498 renal, 12.9%; in the experiment with CCRF-CEM leukemia, 28%. Moreover, the growth with MOLT-4 leukemia is 49.1%.

`COc1cc(/C=N/NC(=O)c2cn(C3CC3)c3c(OC)c(N4CC5CCCNC5C4)c(F)cc3c2=O)ccc1O` (stereo not drawn): the growth in the experiment on HT29 colon was -0.257% (active); in the experiment with SNB-75 CNS, 106%; with SNB-19 CNS, 26.2%; in the experiment with U251 CNS it was -67% (active); in the experiment with PC-3 prostate it was 45.1%; with SK-MEL-5 melanoma, 95.4%. Besides, the growth in the experiment on UACC-62 melanoma was 91.5%; in the experiment on LOX IMVI melanoma it was -83.5% (active); with SK-MEL-28 melanoma, 94.4%; in the experiment on SK-MEL-2 melanoma, 113%; in the experiment with EKVX NSCLC, 24.9%; with SN12C renal, 23.8%. Besides, the growth was 81.1% in the experiment on UO-31 renal; 119% with TK-10 renal; 35.3% in the experiment on ACHN renal; 82.9% with CAKI-1 renal; 99.4% with A498 renal; 2.53% (active) in the experiment on CCRF-CEM leukemia. Moreover, in the experiment on MOLT-4 leukemia, the growth is 2.34% (active).

Take `Cc1ccc2c(c1)C(=O)/C(=C/c1cccc(F)c1)S2`: the growth in the experiment with HCT-15 colon is 100%; in the experiment on HT29 colon, 104%; in the experiment with SNB-75 CNS, 106%; with SNB-19 CNS, 96.9%; in the experiment with U251 CNS, 101%; with PC-3 prostate, 86.4%. Besides, the growth in the experiment on UACC-62 melanoma is 83.7%; in the experiment on LOX IMVI melanoma it was 114%; in the experiment with SK-MEL-28 melanoma, 101%; with EKVX NSCLC, 98.5%; with SN12C renal, 101%; in the experiment with UO-31 renal, 88.4%. In addition, the growth with TK-10 renal is 123%; with ACHN renal it was 102%; in the experiment on CAKI-1 renal, 85.8%; with CCRF-CEM leukemia it was 104%; with MOLT-4 leukemia, 106%.
